# Source: PubChem BioAssay AID1850 (Southern Research Specialized Biocontainment Screening …, 2009)
# About 1,000 (0.32%) of roughly 310,000 compounds were called active. The rule behind the calls is not given here. Only a sample is shown. Results with a measured potency or affinity are listed apart.
# Assay: Inhibition of PhoP regulon, Salmonella typhi GFP reporter cells, confirmation, 4 h (AID 1850);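 note: 0% = induced wells with vehicle and 100% = uninduced wells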
# Details: Salmonella Typhi PhoP-promoter GFP reporter, fluorescence, at 50 µM, stronger effect = higher value
row,SMILES,inhibition
1,Cc1sc2nc(SCC(N)=O)n(-c3ccccc3)c(=O)c2c1C,-0.27% (inactive)
2,O=C(NNc1nc2ccccc2s1)c1ccc(F)cc1,-6.05% (inactive)
3,O=C(NNc1nc2cc3c(cc2s1)OCO3)c1cccc(F)c1,-11.1% (inactive)
4,CC(C)(C)c1ccc(S(=O)(=O)NNC(=O)C2CCN(Cc3cccc(F)c3)CC2)cc1,6.86% (inactive)
5,C=CCOC(=O)C1=C(C)NC(SCC(=O)Nc2nccs2)=C(C#N)C1c1ccc(Cl)cc1 (stereo not given),3.36% (inactive)
6,CN1CCN(C2Cc3ccccc3Sc3cc(C(F)(F)F)ccc32)CC1 (stereo not given),2.06% (inactive)
7,c1ccc2c(c1)CC(N1CCCCC1)c1ccccc1S2 (stereo not given),16.3% (inactive)
8,NC(=O)CCN1CCN(CCOC2Cc3cc(Cl)ccc3Sc3ccccc32)CC1 (stereo not given),-4.99% (inactive)
9,CN1Cc2cccc3c2C(Cc2ccccc2S3)C1 (stereo not given),-6.53% (inactive)
10,CC(C)c1ccc2c(c1)C(N1CCNCC1)Cc1ccc(F)cc1S2 (stereo not given),19.3% (inactive)
11,c1ccc2c(c1)CC(N1CCCCC1)c1ccccc1N2 (stereo not given),-3.45% (inactive)
12,O=C1Cc2ccccc2Sc2ccc(Cl)cc21,-8.12% (inactive)
13,CN1CCN(C2Cc3ccccc3Sc3ccc(Cl)cc32)CC1 (stereo not given),-13% (inactive)
14,Cc1ccccc1NC(=O)c1ccco1,-6.44% (inactive)
15,COc1ccc(/C=C2\CCCC3C2=NC(=S)NC3c2ccc(OC)cc2)cc1 (stereo not given),-6.47% (inactive)
16,COc1ccccc1-c1nc(-c2ccc(Br)cc2)no1,19.9% (inactive)
17,CC1CCCCN1CCNC(=O)c1ccc2c(c1)N(Cc1cccc(Cl)c1)C(=O)c1ccccc1S2=O (stereo not given),-21.9% (inactive)
18,Cc1ccc(CNC(=O)C2CC(c3ccc(C(F)(F)F)cc3)=NO2)o1 (stereo not given),-0.47% (inactive)
19,CCCc1cc(C(=O)OC)c(NC(=O)OCC)s1,0.48% (inactive)
20,COC(=O)CNC(=O)c1ccc(NS(=O)(=O)c2cc([N+](=O)[O-])ccc2Cl)cc1,-1.71% (inactive)
21,CN(C)C(=O)c1ccc(-n2cnc3ccccc3c2=O)cc1,6.15% (inactive)
22,Cc1cc(O)c2c(c1)C(=O)c1cc(O)cc(O)c1C2=O,-20.4% (inactive)
23,COc1cc(NC(=O)c2cccs2)c(C(=O)OCC(=O)NC(=O)NCc2ccccc2)cc1OC,-3.62% (inactive)
24,O=C(COC(=O)c1ccc([N+](=O)[O-])s1)Nc1ccccc1,4.19% (inactive)

row,SMILES,inhibition
1,NS(=O)(=O)c1ccc(NC(=O)COC(=O)c2ccc([N+](=O)[O-])s2)cc1,9% (inactive)
2,S=c1[nH]nc(COc2ccc(Cl)cc2)n1-c1ccc(Cl)cc1,2.37% (inactive)
3,Cc1ccc(N=Nc2ccc(O)c3ncccc23)cc1,-8.35% (inactive)
4,Cc1ccccc1N=Nc1ccc(O)c2ncccc12,-0.137% (inactive)
5,CCOc1ccc(N(CC(=O)NC2CCCCC2)C(=O)CCC(=O)Nc2cc(C)ccn2)cc1,2.46% (inactive)
6,COc1ccc(C(CCN)c2ccc3c(c2)OCO3)cc1 (stereo not given),-14.2% (inactive)
7,COc1ccc(C(CCNCc2ccc(N(C)C)cc2)c2ccccc2)cc1 (stereo not given),6.13% (inactive)
8,Cc1ccccc1OCCN1C(=O)c2ccccc2C1=O,-6.01% (inactive)
9,CCCNC(=O)COC(=O)c1ccc(S(=O)(=O)N2CCCCCC2)cc1,-7.39% (inactive)
10,CCn1cc(C(=O)O)c(=O)c2cnc(N3CCN(C(=S)Nc4ccccc4)CC3)nc21,7.15% (inactive)
11,CCCCCCCC(=O)N1CCN(c2cc3c(cc2F)c(=O)c(C(=O)O)cn3CC)CC1,9.58% (inactive)
12,CCCCCCCCC(=O)N1CCN(c2cc3c(cc2F)c(=O)c(C(=O)O)cn3CC)CC1,-9.35% (inactive)
13,CCCCCCC(=O)N1CCN(c2cc3c(cc2F)c(=O)c(C(=O)O)cn3CC)CC1,-12.4% (inactive)
14,C=CCNC(=S)N1CCN(c2ncc3c(=O)c(C(=O)O)cn(CC)c3n2)CC1,-7.57% (inactive)
15,CCCCCCCCCC(=O)N1CCN(c2cc3c(cc2F)c(=O)c(C(=O)O)cn3CC)CC1,-9.96% (inactive)
16,Cn1ccnc1SCC(=O)NC1CCCC1,-6.69% (inactive)
17,Cc1cccc2cc(CN(C(=O)c3cccc([N+](=O)[O-])c3)C(C)C)c(=O)[nH]c12,-4.34% (inactive)
18,COc1ccc(NC(=O)c2nc3nc(C)cc(C(F)F)n3n2)cc1OC,-3.09% (inactive)
19,CC(C)(C)c1ccc(CS(=O)(=O)CC2(O)CCN(C(=O)c3cccc(C(F)(F)F)c3)CC2)cc1,-0.12% (inactive)
20,CS(=O)(=O)c1ccc(Cl)c(NC(=O)COC(=O)Cc2c[nH]c3ccccc23)c1,-1.58% (inactive)
21,Cc1cc(N(CCO)CCO)ccc1N=Nc1cc(F)ccc1F,22.3% (inactive)
22,CCCOc1cccc(C(=O)Nc2cccc3ncccc23)c1,-5.81% (inactive)
23,CCOc1ccc(S(=O)(=O)N2CCN(C(=O)c3sccc3C)CC2)cc1,-3.32% (inactive)
24,CCCCCCn1cc(C(=O)O)c(=O)c2cc(F)c(N3CCN(C(=O)OCC)CC3)cc21,-8.26% (inactive)

row,SMILES,inhibition
1,CCCCCCn1cc(C(=O)O)c(=O)c2cc(F)c(N3CCN(C)CC3)cc21,-6.43% (inactive)
2,CCOC(=O)c1cn(CC)c2cc(N3CCCCC3)c(F)cc2c1=O,-24.8% (inactive)
3,CCCCNc1nnc(SCC(=O)N2CCN(S(=O)(=O)c3ccc4ccccc4c3)CC2)s1,-3.79% (inactive)
4,CC(=O)Nc1cccc(C(=O)OC(C)C(=O)NC2CCCc3ccccc32)c1 (stereo not given),-2.01% (inactive)
5,CCNc1cc(N2CCOCC2)nc(SC)n1,7.57% (inactive)
6,CCOC(=O)c1cn(C2CC2)c2c(F)c(F)c(F)cc2c1=O,5.55% (inactive)
7,O=C(O)c1cn(-c2ccc(N3CCCC3)c(F)c2)c2c(F)c(F)c(F)cc2c1=O,-7.01% (inactive)
8,COC(=O)C(c1cc(OC)c(O)c(OC)c1)(N1CCNC(C)C1)C(F)(F)F (stereo not given),-16.6% (inactive)
9,COc1c(F)c(F)cc2c(=O)c(C(=O)O)cn(C3CC3)c12,1.27% (inactive)
10,CCOC(=O)c1cn(C2CC2)c2c(F)c(NCCCN(C)C)c(F)cc2c1=O,4.81% (inactive)
11,Cc1cccc(-c2cc(=O)c(C(=O)O)cn2-c2ccc(F)cc2F)c1,-13.4% (inactive)
12,O=C(O)c1cn(C2CCCCC2)c2ccccc2c1=O,2.42% (inactive)
13,O=C(Nc1cccnc1)C1CC(c2ccccc2O)=NO1 (stereo not given),-2.59% (inactive)
14,CCNc1nc(NCC)nc(OCCOC(=O)c2ccccc2)n1,-3.56% (inactive)
15,COc1cc(CNCCN2CCOCC2)ccc1OCc1ccccc1Cl,8.72% (inactive)
16,COc1cccc(C2c3[nH]c4ccccc4c3C[C@H]3C(=O)N(c4ccccc4C(=O)N4CCC(C(=O)O)CC4)C(=O)N23)c1 (stereo not given in full),-4.46% (inactive)
17,O=C(c1cccc(F)c1)N1CCN(C(=O)c2cc3nc(-c4ccco4)cc(C(F)(F)F)n3n2)CC1,-3.4% (inactive)
18,COc1cc(NC(=O)Cc2ccc(F)cc2)cc(OC)c1OC,-5.66% (inactive)
19,CCOC(=O)Cc1csc(NC(NC(=O)CC)(C(F)(F)F)C(F)(F)F)n1,0.93% (inactive)
20,CC1CCCCC1NC(=O)COC(=O)COc1ccccc1Cl (stereo not given),-4.09% (inactive)
21,O=C(CCS(=O)(=O)c1cccc2nonc12)N1CCCc2ccccc21,4.05% (inactive)
22,CCOc1ccc(C(=O)Nc2nc(C)c(C(=O)OC)s2)cc1,-11% (inactive)
23,CCOc1ccc(S(=O)(=O)N2CN3CCN(C3)C2)cc1,-2.97% (inactive)
24,Cc1ccc(S(=O)(=O)N2CN3CCN(C3)C2)cc1,13.8% (inactive)

row,SMILES,inhibition
1,Cc1ccc(N2C(=O)c3ccccc3C2=O)cc1,-2.86% (inactive)
2,CC(=O)N(c1ccc(Cl)cc1)c1nc(C)cc(C)c1C#N,6.97% (inactive)
3,CCc1ccc(NC(=O)Nc2ccon2)cc1,-5.91% (inactive)
4,S=C(NCc1ccncc1)Nc1ccc(Cl)cc1,-0.61% (inactive)
5,S=C(NCc1ccc(Cl)cc1)Nc1ccccc1,-8.41% (inactive)
6,CCc1ccc(NC(=O)Nc2cnccn2)cc1,-5.86% (inactive)
7,O=C(Nc1ccncc1)Nc1ccncc1,0.03% (inactive)
8,O=C(Nc1ccncc1)Nc1ccc(F)c(Cl)c1,14.2% (inactive)
9,O=C1CCS/C(=N\N=C\c2ccc(Cl)cc2Cl)N1,6.05% (inactive)
10,CCc1ccc(-c2cc3c(=O)n(CC(=O)NCCCN4CCN(C)CC4)ncn3n2)cc1,5.21% (inactive)
11,CC1CCCCC1NC(=O)CSc1ccc([N+](=O)[O-])cc1 (stereo not given),6.99% (inactive)
12,Cc1cc(-c2nnc3n2N=C(c2ccc(F)cc2)CS3)n[nH]1,-5.9% (inactive)
13,COc1ccccc1-n1c(C)cc(C=O)c1C,-1.75% (inactive)
14,CCCc1nc(Cl)c(C#N)c2c1CCCC2,-3.33% (inactive)
15,CCOC(=O)Cc1cn2c(=O)cc(CSCC(=O)Nc3ccc(C)c(C)c3)nc2s1,-2.4% (inactive)
16,COc1cc2[nH]c3c(c2cc1OC)CCN1CCCC[C@@H]31,5.9% (inactive)
17,O=S(=O)(c1ccc(F)cc1)c1nc(-c2ccco2)oc1Nc1ccc(F)cc1,-12.3% (inactive)
18,C=CCn1c(SCC(=O)NC2CCS(=O)(=O)C2)nnc1-c1ccc(Cl)cc1 (stereo not given),-6.21% (inactive)
19,O=C(CSc1nnc(C2COc3ccccc3O2)o1)Nc1ccc(F)cc1Cl (stereo not given),-3.78% (inactive)
20,O=C(Nc1nnc(C2=COCCO2)o1)c1ccc(F)cc1,1.96% (inactive)
21,CCOC(=O)C1=C(COC(=O)C2(C)CC2(Cl)Cl)NC(=O)NC1c1ccc(OC)cc1 (stereo not given),6.71% (inactive)
22,COc1ccccc1CNCC(=O)Nc1cc(S(=O)(=O)N2CCCCCC2)ccc1Cl,-6.34% (inactive)
23,CCN(c1ccc(C(O)(C(=O)OC)C(F)(F)F)cc1)S(=O)(=O)c1ccccc1 (stereo not given),-2.75% (inactive)
